Bioassay records from PubChem BioAssay.
FBPA Giardia inh: blocks Giardia fructose-bisphosphate aldolase activity. A8B2U2. purified Giardia FBPA. Potency, µM (doses to about 59.6 µM), inactives show top-dose activity, negative = inhibition, actives largely listed as inhibitors. hit rate 0.71% among 290,000; further: potency means the concentration at half of the fitted maximal effect; nearly all actives have a fitted effect of over 55% in size
Target sequence (A8B2U2 whole entry, looked up): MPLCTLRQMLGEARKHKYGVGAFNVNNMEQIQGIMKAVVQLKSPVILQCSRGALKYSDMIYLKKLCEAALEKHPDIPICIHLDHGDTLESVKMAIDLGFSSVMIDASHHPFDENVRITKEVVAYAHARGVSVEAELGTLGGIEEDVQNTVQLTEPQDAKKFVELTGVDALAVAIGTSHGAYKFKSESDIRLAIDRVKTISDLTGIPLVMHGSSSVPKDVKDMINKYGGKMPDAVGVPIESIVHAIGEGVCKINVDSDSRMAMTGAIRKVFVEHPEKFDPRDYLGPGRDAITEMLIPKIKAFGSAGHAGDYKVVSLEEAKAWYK
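Giardia FBPA (40 nM reagent) was preincubated 10 min at RT with compound (up to 57.5 uM final), then substrate plus GAPDH/TPI/NAD/arsenate coupling system with diaphorase/resazurin was added; resorufin fluorescence (525/598 nm) was read after 20 min.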
HCMV inh: inhibitors of human cytomegalovirus. HFF cells, HCMV-luciferase reporter, 72 h; hits give low values. activity change, negative = inhibition, % at 57.5 µM. hit rate 4.5% among 410,000; in the data active means activity change below about -60%; inconclusive means no clear call, values can overlap the other calls; inactive means above about -39%
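Human foreskin fibroblasts infected with luciferase-reporter HCMV at MOI 1 PFU/cell, compounds at two doses. Luciferase measured 72 h post infection; normalized to buffer-only basal and Salinomycin (10uM) controls.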
Pf growth 48h: inhibits P. falciparum growth in the first generation, 48 h. P. falciparum luciferase growth in erythrocytes, 48 h. Potency, µM (titrated, usually from 28.7 µM), for inactives: top-dose activity change, negative = inhibition, actives largely listed as inhibitors. hit rate 5.9% among 310,000; further: potency means the concentration at half of the fitted maximal effect
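Read-out is firefly luciferase luminescence from an integrated reporter in P. falciparum, so falling signal marks reduced parasite growth. Infected erythrocytes were at 2% hematocrit and 0.1% parasitemia (final) in Albumax-supplemented RPMI 1640.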
Pf growth 96h: P. falciparum growth inhibition at 96 hours. P. falciparum luciferase reporter growth, 96 h. Potency, µM (highest dose often 28.7 µM), inactives show at the top dose activity change, negative = inhibition, actives largely listed as inhibitors. hit rate 6.9% among 320,000. AID 504834; further: potency means the concentration at half of the fitted maximal effect
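96 h incubation, 37 C, 5% CO2, of luciferase-reporter P. falciparum-infected RBCs (2% hematocrit, 0.05% parasitemia final) with test compounds; endpoint luminescence.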
Sm TGR inh: inhibitors of Schistosoma mansoni thioredoxin glutathione reductase; Q962Y6; purified TGR, DTNB reduction, TNB absorbance 405 nm; Potency, µM (titrated, usually from 114 µM), inactives show at the top dose activity change, negative = inhibition, usual class: inhibitors; hit rate 3% among 360,000; AID 485364; further: potency means the concentration at half of the fitted maximal effect; nearly all actives have a fitted effect of over 60% in size
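First, TGR (20 nM dispensed) and NADPH were mixed with compound. Second, a 15 min room-temperature incubation followed. Third, further NADPH and then DTNB were added to start the reaction. Finally, TNB absorbance was monitored kinetically.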
The depositor's hits bear a star; ? = inconclusive; nt = no result given; ! = a repeat was not active; [ ] = dose if it differs, or a comment. The list is not random: actives were taken first. Their share in the collection is about 14%. Unless noted, the call rests on the fitted dose curve; in most records, active means well fitted curve in the direction sought with a large enough effect; inconclusive means small, poorly fitted or top-dose-only effect, or another doubt; inactive means no such curve, though single readings can be large; an effect the other way counts as inactive or inconclusive. On the % scale 0 is the no-effect control and ±100 the full control effect.

SMILES	FBPA Giardia inh	HCMV inh	Pf growth 48h	Pf growth 96h	Sm TGR inh
COc1ccc(-c2nc3c4ccccc4ccn3c2Cc2ccccc2C(F)(F)F)cc1OC	nt	-2.0	nt	nt	nt
Cc1nc(C2CC(=O)OC23CCCCC3)cs1 (stereo not drawn)	2.5%	-7.9	-2.1%	10.0%	0.8%
CC(=O)N1CCN(S(=O)(=O)c2cccc(C(=O)N(Cc3ccccc3)c3cccc(C)c3)c2)CC1	nt	?	?	8.28µM*	5.6%
Cc1ccc(C)c(N2C(=O)N(Cc3ccccc3C)c3ccccc3S2(=O)=O)c1	nt	-31.9	nt	nt	0.4%
O=C(CCN1CCN(c2ccccc2)CC1)Nc1ccc(Cl)cc1	-3.3%	-0.1	-4.7%	3.7µM*	0.3%
COc1ccc(OC)c(NC(=O)CCN2CCN(c3ccccc3OC)CC2)c1	-9.2%	-33.4	?	?	12.6%
CC(=O)Nc1ccc(S(=O)(=O)N(Cc2ccccc2)Cc2ccccc2)cc1	nt	-60.8*	nt	nt	10.9%
CCc1cc(C(=O)N2CCN(C(=O)c3ccccc3)CC2)sc1C	nt	-13.9	?	?	0.5%
O=C1CCNCCN1[C@H](CO)c1ccccc1	-3.8%	-35.8	0.0%	?	?
COc1ccc2oc(C(=O)N(C)CCOc3ccccc3)c(C)c2c1	nt	42.3	52.0%	42.1%	-19.2%
COc1ccc(NS(=O)(=O)c2cc(NC(=O)c3cccs3)ccc2N2CCCC2)cc1	1.3%	-96.8*	-15.4%	?	-1.9%
COc1ccc(CNc2ccc(N3CCN(C(C)=O)CC3)cc2)cc1OC	nt	-38.5	nt	nt	nt
COc1cc(/C=N/Nc2ncc(C(F)(F)F)cc2Cl)cc(OC)c1OC	-11.7%	-31.6	4.65µM*	?	0.0%
CC(=O)c1cccc(OCc2cc(C(=O)N(C)Cc3cnccn3)no2)c1	-7.1%	131.1	?	-21.1%	-4.4%
CCN1C(=O)C2(C(C#N)=C(N)Oc3n[nH]c(-c4ccccc4)c32)c2ccccc21 (stereo not drawn)	-4.9%	-7.8	-14.5%	nt	-10.1%
COc1ccccc1CN1CCCC2(CCN(S(C)(=O)=O)CC2)C1	2.8%	nt	nt	nt	nt
Cc1ccc(-c2c(C(=O)N3CCN(c4cc(Cl)ccc4C)CC3)oc(=O)c3ccccc23)cc1	nt	11.5	nt	nt	-2.0%
O=C(NCCc1ccco1)C(=O)NCC1OCCCN1S(=O)(=O)c1cc(F)ccc1F (stereo not drawn)	nt	17.1	-3.4%	2.0%	-12.5%
C=C(C)CNC(=S)N/N=C(\C)c1ccc(-n2ccnc2)cc1	-11.1%	-22.0	nt	5.86µM*	-19.7%
Cc1c(CCC(=O)NCCCn2ccnc2)c(=O)oc2c(C)c3occ(C(C)(C)C)c3cc12	23.2%	-35.9	?	9.28µM*	-1.3%
CSc1nc2ccc(S(=O)(=O)N(C)C)cc2s1	9.4%	?	nt	11.7µM*	0.4%
COc1ccc(CS(=O)(=O)CC2(O)CCN(C(=O)c3cccc(C(F)(F)F)c3)CC2)cc1	5.1%	30.5	14.7µM*	3.0%	21.0%
COc1ccc(CNc2ccnc(-c3ccccc3Cl)n2)c(OC)c1	-11.6%	nt	nt	nt	nt
COc1ccc(C(=O)N2CCCC(Nc3ccc(C)c(C)c3)C2)cc1F (stereo not drawn)	2.8%	-1.2	-3.2%	?	-6.2%
COc1ccc(/C=C2\CN(Cc3ccccc3)C/C(=C\c3ccc(OC)c(O)c3)C2=O)cc1O	-10.3%	-100.7*	3.29µM*	3.7µM*	44.7µM*
CC[N+](C)(CC)CCOC(=O)C1c2ccccc2Oc2ccccc21	2.1%[21.7 µM]	16.6	10.4µM*!	10.4µM*!	-4.0%
COC(=O)C1=C(O)/C(=C\c2ccc(CNC(=O)C(=O)Nc3ccc(C)c(C)c3)o2)N=C1C	-22.7%	-6.4	nt	33.2%	31.6µM*
CCn1c(SCC(=O)NNC(=O)c2ccco2)nnc1-c1ccco1	0.5%	7.2	0.4%	233.7%	-4.8%
CCN(CC(=O)NCc1ccc(Cl)cc1)C(=O)c1ccc2cc(OC)ccc2c1	8.0%	-12.7	-5.7%	?	10.1%
